“And” between values parts separate entries of the source, which are not always exact repeats. Identical values can stand only once. Inconclusive results are not listed. The source made the active and inactive calls. Unless noted, no stated cut-off is given here; in the data, active means inhibition above about 80%; inactive means the rest.
What was measured:
[1] = growth inhibition of DIPG glioma cells, dose response, cell-based, SU-DIPG-XVII, MIPE5.0, CellTiter-Glo, qHTS (AID 1347060; cut-off not given, nearly all actives have AC50 up to about 26 µM;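 on AC50: cells exposed to compound for 48 hours before viability readout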); settings: SU-DIPG-XVII viability, CellTiter-Glo ATP luminescence
[2] = growth inhibition of DIPG glioma cells, dose response, cell-based, JHH-DIPG-1, MIPE4.0, CellTiter-Glo, qHTS (AID 1347062; cut-off not given, nearly all actives have AC50 up to about 27 µM;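 on AC50: cells exposed to compound for two days before readout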); settings: JHH-DIPG-1 viability, CellTiter-Glo ATP luminescence
[3] = growth inhibition of DIPG glioma cells, dose response, cell-based, SU-DIPG-IV, MIPE4.0, CellTiter-Glo, qHTS (AID 1347063; cut-off not given, nearly all actives have AC50 up to about 30 µM;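 further: compound exposure lasted 48 hours before the viability readout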); settings: SU-DIPG-IV viability, CellTiter-Glo ATP luminescence
[4] = viability loss in pontine glioma line – cell-based, SU-DIPG-XXV, MIPE5.0, CellTiter-Glo, qHTS, dose response (AID 1347065; cut-off not given, nearly all actives have AC50 up to about 26 µM;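 further: cells exposed to compound for 48 hours before ATP readout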); settings: CellTiter-Glo ATP luminescence
[5] = SU-DIPG-VI glioma cell viability, MIPE4.0 library, CellTiter-Glo luminescence, qHTS (AID 1347066; cut-off not given, nearly all actives have AC50 up to about 30 µM;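 further: cells exposed to compound for 48 hours before readout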); settings: CellTiter-Glo ATP luminescence
[6] = JHH-DIPG-1 glioma cell viability, MIPE5.0 library, CellTiter-Glo luminescence, qHTS (AID 1347067; cut-off not given, nearly all actives have AC50 up to about 26 µM;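 further: cells exposed to compound for 48 hours before readout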); settings: JHH-DIPG-1 glioma viability, CellTiter-Glo ATP luminescence
[7] = modifiers of HSF1 nuclear foci, imaging, Selleck Cancer Library (AID 1347162; in the data active means plate-normalised HSF1 focus index below about 0.46); settings: human cells, at 10 µM; SSMD: measured here: HSF1 foci SSMD mean; cell count: measured here: cell number; plate-normalised HSF1 focus index: stronger effect = lower value
[8] = LFS_MB_P medulloblastoma growth inhibition, cell-based, chromothripsis tumors, cisplatin or BGB combos (AID 1671449); settings: LFS_MB_P medulloblastoma cells;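 further: cells exposed for 96 hours; 0% = vehicle DMSO and 100% = killing by high DMSO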
[9] = HDN33 neuroblastoma growth inhibition, cell-based, chromothripsis tumors, cisplatin or BGB combos (AID 1671450); settings: HDN33 neuroblastoma cells, stronger effect = higher value;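 further: cells exposed to compound for four days; 0% = vehicle DMSO and 100% = cell killing by high DMSO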
[10] = ICB984 medulloblastoma cell growth inhibition, synergistic combos for chromothripsis tumors, cisplatin or BGB combos (AID 1671451; call rule not given here;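 further: cells exposed for 96 hours before readout; 0% = vehicle DMSO and 100% = killing by high DMSO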); settings: ICB984 medulloblastoma cells, drug combinations, stronger effect = higher value
[11] = HTB85 osteosarcoma cell growth inhibition, synergistic combos for chromothripsis tumors, BGB or cisplatin IC20 combos (AID 1671453); settings: HTB85 osteosarcoma cells, drug combinations, stronger effect = higher value;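 further: cells exposed for 96 hours before readout; 0% = vehicle DMSO and 100% = high DMSO killing control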
[12] = MDA-MB-436 breast carcinoma cell growth inhibition, synergistic combos for chromothripsis tumors, BGB or cisplatin combos (AID 1671458; call rule not given here;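 further: cells exposed for 96 hours; 0% = vehicle DMSO and 100% = killing by high DMSO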); settings: MDA-MB-436 breast carcinoma growth inhibition, drug combinations, stronger effect = higher value
[13] = growth inhibition of BT084 medulloblastoma cells, cell-based, ICGC_MB145, cisplatin and BGB IC40 combos (AID 1671461); settings: drug combinations, stronger effect = higher value;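 further: cells exposed to drugs for 96 hours; 0% = vehicle DMSO and 100% = high DMSO full killing control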
[14] = growth inhibition of RCMB18 medulloblastoma cells, cell-based, cisplatin and BGB IC40 combos (AID 1671462); settings: stronger effect = higher value;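 further: cells exposed to compound for four days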
[15] = growth inhibition of CRL1545 osteosarcoma cells, cell-based, cisplatin and BGB IC20 combos (AID 1671464); settings: stronger effect = higher value;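 further: cells exposed to compound for 96 hours before readout; 0% = vehicle DMSO and 100% = high DMSO killing control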
[16] = sensitizers of A549 cells to miR-34 induction, primary screen, imaging, A549 dox-inducible miR-34, nuclei and caspase counts (AID 1347080;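 active means compounds whose cell count with miR-34 switched on is under 0.7 times the count with it off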); settings: A549 miR-34 inducible, Hoechst nuclei count, 48 h
[17] = survival rescue of mitochondrial mutant cells in low glucose, primary screen, MELAS cybrids, Rieske KO mouse fibroblasts, CellTiter-Glo (AID 1508586;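 active means mean z-score across replicates of 1.96 or higher in either the MELAS or the Rieske mutant cell line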;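 further: z relative to plate mean and SD of compound and empty wells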)
[18] = measured here: with BGB IC20 combination, at 0.5 µM
[19] = measured here: with cisplatin IC20 combination, at 0.5 µM

C[C@]1(c2nc3c(C(N)=O)cccc3[nH]2)CCCN1
outcome [1]: inactive
outcome [2]: inactive
outcome [3]: inactive
outcome [4]: inactive
outcome [5]: inactive
outcome [6]: inactive
SSMD [7]: 0.253
cell count [7]: 7190
plate-normalised HSF1 focus index [7]: 1.01 (inactive)
inhibition ([8]; at 0.5 µM, stronger effect = higher value): -27.2% (inactive) and -25.3% (inactive)
inhibition ([8]; measured here: combination with BGB IC20, at 0.005 µM): -35.2% and -15.1%
inhibition ([8]; measured here: combination with BGB IC40, at 0.005 µM): -26.8% and -17.3%
inhibition ([8]; measured here: combination with BGB IC40, at 0.05 µM): -28.3% and -28.8%
inhibition ([8]; measured here: combination with cisplatin, at 0.5 µM, stronger effect = higher value): -54% and -57%
inhibition ([8]; measured here: combination with cisplatin, at 5 µM, stronger effect = higher value): -58.4% and -45%
inhibition ([9]; BGB combo, at 5 µM): -41.3% and 0.864%
inhibition ([9]; at 0.5 µM): -26.5% (inactive) and -7.62% (inactive)
inhibition ([9]; cisplatin combo, at 5 µM): -8.25% and -1.94%
inhibition [9, 18]: -35.3% and -12.7%
inhibition [9, 19]: -24.4% and -3.22%
inhibition ([9]; single agent, at 5 µM): -21.8% and -0.922%
inhibition ([10]; BGB IC20 combo, at 0.005 µM): -10.4% and 0.353%
inhibition ([10]; BGB IC40 combo, at 0.005 µM): -32.9% and -29.7%
inhibition ([10]; BGB IC40 combo, at 0.05 µM): -67.4% and -16%
inhibition ([10]; at 0.5 µM): -18.7% (inactive) and -15.6% (inactive)
inhibition ([10]; cisplatin combo, at 0.05 µM): -73.4% and -19.3%
inhibition ([10]; cisplatin combo, at 0.5 µM): -14.2% and -3.56%
inhibition ([10]; cisplatin combo, at 5 µM): -53.1% and -59.6%
inhibition ([10]; measured here: 5 uM single agent, at 5 µM): -10.3% and -11.7%
inhibition ([11]; at 0.5 µM): -20.2% (inactive) and -2.71% (inactive)
inhibition ([11]; measured here: with BGB IC20, at 0.5 µM): -24.9% and -6.8%
inhibition ([11]; measured here: with BGB IC20, at 5 µM): -10.1% and -13%
inhibition ([11]; measured here: with cisplatin IC20, at 0.5 µM): -31.1% and -8.43%
inhibition ([11]; measured here: with cisplatin IC20, at 5 µM): -30% and -31.9%
inhibition ([11]; single agent, at 5 µM): -4.02% and -2.12%
inhibition ([12]; at 0.5 µM): -1.32% (inactive) and -13.2% (inactive)
inhibition ([12]; measured here: BGB combination, at 0.5 µM): -3.82% and -21.5%
inhibition ([12]; measured here: BGB combination, at 5 µM): -15.2% and -14.8%
inhibition ([12]; measured here: cisplatin combination, at 0.5 µM): -9.15% and -22.2%
inhibition ([12]; measured here: cisplatin combination, at 5 µM): 7.37% and -17%
inhibition ([13]; at 0.5 µM): -14.1% (inactive) and -22% (inactive)
inhibition ([13]; cisplatin combination, at 0.5 µM): -37.9% and -21.6%
inhibition ([13]; cisplatin combination, at 5 µM): 2.98% and -9.14%
inhibition ([13]; measured here: BGB IC40 combination 0.05 uM, at 0.05 µM): 13.6% and 2.76%
inhibition ([13]; single agent, at 5 µM): -8.42% and -18.5%
inhibition ([14]; at 0.5 µM): -11.5% (inactive) and -16.6% (inactive)
inhibition ([14]; cisplatin combo, at 5 µM): -70.2% and -50.3%
inhibition ([14]; measured here: BGB IC40 combination, at 0.05 µM): -22.5% and 6.81%
inhibition ([14]; measured here: combination with cisplatin, at 0.5 µM): -15.1%
inhibition ([14]; single agent, at 5 µM): -28.5% and -25.1%
inhibition ([15]; at 0.5 µM): -23.7% (inactive) and 9.34% (inactive)
inhibition [15, 18]: -29.8% and -8.71%
inhibition [15, 19]: -22.5% and 16.5%
inhibition ([15]; single agent, at 0.05 µM): -19.2% and -14.5%
inhibition ([15]; single agent, at 5 µM): -45.7% and -33.6%

NCC(=O)Nc1ccc(-n2nc(C(F)(F)F)cc2-c2ccc3c(ccc4ccccc43)c2)cc1
AC50 [1]: 23.5 µM (active)
AC50 [2]: 23.5 µM (active)
AC50 [3]: 20.9 µM (active)
AC50 [5]: 20.9 µM (active)
AC50 [6]: 20.9 µM (active)
fold change ([16]; stronger effect = lower value, cell number ratio, induced over uninduced): 1.2 (inactive)
fold change ([16]; measured here: relative caspase fold change +Dox/-Dox): 0.441
cell count ([16]; measured here: total cells with miR-34 induction, stronger effect = lower value): 2160
cell count ([16]; measured here: total cells without miR-34 induction): 1800
z-score ([17]; MELAS cybrid survival, CellTiter-Glo 48 h, stronger effect = higher value): -0.432 (inactive)
z-score ([17]; Rieske KO mouse fibroblast survival, CellTiter-Glo 72 h): -0.00325

NC(=O)N1CCC(CC(=O)N2CCC([C@H]3c4ncc(Br)cc4CCc4cc(Cl)cc(Br)c43)CC2)CC1
AC50 [1]: 18.6 µM (active)
AC50 [2]: 23.5 µM (active)
AC50 [3]: 18.7 µM (active)
AC50 [4]: 16.6 µM (active)
AC50 [5]: 16.6 µM (active)
AC50 [6]: 23.5 µM (active)

CCN(CC)CCCCNc1nc2cc(Cl)c(Cl)cc2nc1-c1ccc(-c2cccs2)s1
AC50 [1]: 6.61 µM (active)
AC50 [2]: 7.43 µM (active)
AC50 [3]: 7.43 µM (active)
AC50 [4]: 5.25 µM (active)
AC50 [5]: 14.8 µM (active)
AC50 [6]: 9.34 µM (active)
